ALOX12 inhib: qHTS Assay for Inhibitors of 12-hLO (12-human lipoxygenase); Polyunsaturated fatty acid lipoxygenase ALOX12 (Homo sapiens), P18054; Potency, µM (top dose mostly 57.1 µM), actives largely listed as inhibitors; 150,000 tested, 0.12% active; purified 12-hLO, xylenol orange hydroperoxide absorbance; active = well fitted inhibition curve with a large enough effect; inconclusive = small, poorly fitted or top-dose-only effect; note: nearly all actives have a fitted effect of over 55% in size
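Purified human 12hLO (150 nM), preincubated 15 min with compound, then 40 uM arachidonic acid for 30 min, room temperature, Hepes pH 7.0 with 0.01% Triton X-100. Hydroperoxide detected by ferrous iron/xylenol orange; 573/405 nm absorbance ratio gives reaction progress.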
HPGD inh: qHTS Assay for Inhibitors of HPGD (15-Hydroxyprostaglandin Dehydrogenase) | Potency, µM, usual class: inhibitors | purified HPGD, NADH fluorescence kinetic, PGE2 substrate | 15-hydroxyprostaglandin dehydrogenase [NAD(+)] (Homo sapiens), P15428 | 150,000 tested, 4.3% active
Target sequence (P15428 whole entry, looked up): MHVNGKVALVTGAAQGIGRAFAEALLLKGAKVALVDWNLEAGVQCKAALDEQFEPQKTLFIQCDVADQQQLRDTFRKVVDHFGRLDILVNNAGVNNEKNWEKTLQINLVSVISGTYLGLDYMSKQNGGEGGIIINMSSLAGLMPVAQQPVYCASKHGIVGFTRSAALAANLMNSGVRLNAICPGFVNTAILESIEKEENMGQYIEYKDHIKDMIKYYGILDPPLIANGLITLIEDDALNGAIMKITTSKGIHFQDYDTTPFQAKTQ
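20 nM HPGD preincubated 15 min at room temperature with compound in 50 mM Tris-HCl pH 8, 0.01% Tween 20. Started with 1 mM NAD+ and 30 uM prostaglandin E2; NADH fluorescence (360/450 nm) read 5 times over 30-s intervals, last minus first.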
ALDH1A1 block: qHTS Assay for Inhibitors of Aldehyde Dehydrogenase 1 (ALDH1A1) | Aldehyde dehydrogenase 1A1 (Homo sapiens), P00352 | Purified ALDH1A1, NADH fluorescence, propionaldehyde substrate | Potency, µM (highest dose often 75.3 µM), usual class: inhibitors | 220,000 tested, 7.3% active | AID 1030, 2008
Target sequence (P00352 whole entry, looked up): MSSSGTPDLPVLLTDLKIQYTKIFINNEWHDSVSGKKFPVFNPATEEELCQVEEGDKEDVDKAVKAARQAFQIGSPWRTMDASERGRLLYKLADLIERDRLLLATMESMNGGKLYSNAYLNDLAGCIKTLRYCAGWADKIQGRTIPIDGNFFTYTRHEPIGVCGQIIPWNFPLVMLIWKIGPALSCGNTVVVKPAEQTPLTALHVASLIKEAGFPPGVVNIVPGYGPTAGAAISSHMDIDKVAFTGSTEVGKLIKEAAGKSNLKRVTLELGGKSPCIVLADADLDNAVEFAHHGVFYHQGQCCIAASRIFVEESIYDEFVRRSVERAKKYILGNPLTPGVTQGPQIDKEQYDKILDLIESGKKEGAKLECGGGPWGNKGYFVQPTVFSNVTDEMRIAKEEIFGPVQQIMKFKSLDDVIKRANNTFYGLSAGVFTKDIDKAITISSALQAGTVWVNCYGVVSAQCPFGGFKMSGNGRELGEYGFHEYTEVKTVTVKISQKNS
PNC assembly inh: High Content Assay for Compounds that inhibit the Assembly of the Perinucleolar Compartment. PC3M PTB-GFP, PNC prevalence imaging, 16 h; active compounds read low. activity change (PNC), negative = inhibition, % at 10 µM. 140,000 tested, 3.1% active;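 active = readout at or below -70, meaning at least 70% loss of cells showing the perinucleolar compartment, a nuclear body marking cancer cells; inconclusive = readout between -30 and a set limit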
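Compounds are pinned in duplicate onto adhered PC3M cells stably expressing GFP-tagged PTB and incubated 16 h at 37 C. Cells are then fixed, nuclei stained with Hoechst, and PNC-positive cells counted.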
LMNA splice mod: qHTS Assay for Modulators of Lamin A Splicing | 200,000 tested, 0.01% active | Potency, µM (highest dose often 46.1 µM), actives largely listed as inhibitors | HeLa LMNA splicing GFP/RFP minigene ratio, 48 h | AID 1487, 2009; active = well fitted inhibition curve with a large enough effect in the signal ratio, with a control signal flat, not every such curve was filed as active; inconclusive = small, poorly fitted or top-dose-only effect, or effect the other way, or a change in a side signal; the % refers to the signal ratio
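Read-out is the ratio of GFP to DsRed2 object intensity, acquired by 488 nm laser-scanning cytometry on HeLa lamin A-EGFP minigene reporter cells. Compound incubation 48 hrs at 37 °C in Opti-MEM with 2% FBS; DMSO 0.5% final.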
A number is an active result; i = inactive; ? = inconclusive; nt = not tested or not shown; [ ] = dose if it differs, or a comment. Rows were chosen to be rich in hits. Some 10% of all compounds tested hit in one or more screens of this group. Unless noted, calls come from the whole dose curve; as a rule, active = well fitted inhibition curve with a large enough effect (not every such curve was filed as active); inconclusive = small, poorly fitted or top-dose-only effect, or another doubt; inactive = no such curve, though single readings can be large or run the other way.

SMILES	ALOX12 inhib	HPGD inh	ALDH1A1 block	PNC assembly inh	LMNA splice mod
COC(=O)C1=C(C)N(Cc2ccccc2)[C@]23O[C@](C(=O)OC)(C(=O)N2C1c1ccccc1)C(c1ccccc1)C3C(=O)c1ccccc1 (some centres not stated)	nt	nt	i[13.5 µM]	nt	nt
O=C(CSc1nnc(-c2cccs2)o1)N1CCCCC1	i	25.1µM	?	i	i
COC(=O)[C@@]1(Cc2ccccc2)[C@H]2c3cc(C(=O)N4CCCC4)n(Cc4ccc(O)c(OC)c4)c3C[C@H]2CN1C(=O)c1ccccc1	i	i	?	nt	nt
CC(=O)OC1CC[C@]2(C)C(CC(OC(C)=O)[C@@]3(C)C4=CC(=O)OC(c5ccoc5)[C@]4(C)CCC23)C1(C)C (some centres not stated)	i	i	i	nt	i
Cc1ccc(Cl)cc1NC(=O)Cn1nc2c(cc1=O)CC(C)CC2 (configuration not stated)	nt	nt	nt	nt	i
O=C(CSCc1ccco1)c1cccs1	i	16µM	?	i	i
O=c1c(C=NCc2cccnc2)c(C(F)(F)F)[nH]n1-c1nc2ccccc2s1	nt	nt	i	nt	i
COc1cccc(CNC(=O)CCNS(=O)(=O)c2ccc3c(c2)CCCC(=O)N3)c1	nt	nt	nt	nt	i
O=C(NCC1COc2ccccc2O1)C1CCCN(S(=O)(=O)c2cnc[nH]2)C1 (configuration not stated)	i	i	i	-93	i
Cc1[nH]c2ccccc2c1N=Nc1ccccc1C(=O)O	i	14µM	?	i	?
COc1ccc(/C=N/NC(C)(C)C)c(OC)c1	nt	nt	20µM	nt	?
Fc1ccc(C2CCCN2Cc2nc(-c3cnccn3)no2)cc1 (configuration not stated)	nt	nt	28.2µM	nt	nt
CCOC(=O)NC(CC(=O)O)c1ccc(OC)cc1 (configuration not stated)	i	i	i	-100	i
CCn1c(CC(=O)Nc2cccc(OC)c2)nnc1SCC(=O)N1CCN(c2ccccc2)CC1	i	i	i	-85	i
CCN(CC)C[C@@H](O)c1ccc2ccc3ccccc3c2c1	i[11.4 µM]	i	i[13.5 µM]	nt	nt
COC(=O)N1CCC[C@@]2(CCN(c3ccccn3)C2)C1	i	?	?	nt	nt
CC(OC(=O)CNC(=O)c1ccc2c(c1)OCO2)C(=O)NCCC1=CCCCC1 (configuration not stated)	i	18µM	i	?	i
CCn1c(SCC(=O)c2c(N)n(C)c(=O)n(C)c2=O)nnc1-c1ccccc1	i	i	i	i	i
CCn1ncc(C2=NOC(C(=O)Nc3ccc(C)cc3)C2)c1C (configuration not stated)	i	i	i	?	?
CC(=O)Nc1nc(NC(C)=O)c2[nH]c(CO)nc2n1	i[11.4 µM]	i	i[13.5 µM]	nt	nt
O=C(O)[C@H]1CCCN(CCC=C(c2ccccc2)c2ccccc2)C1	i	i	i	nt	nt
COc1ccc(NC(=O)C(OC(=O)c2ccc([N+](=O)[O-])o2)c2ccccc2)cc1Cl (configuration not stated)	i	i	2.5µM	i	i
COc1cc(/C=C(/C#N)C(=O)Nc2ccccc2)ccc1OCc1ccc(C(=O)O)cc1	nt	nt	22µM	nt	i
C[C@]12CCC(=O)C=C1CC[C@@H]1C2[C@@H](O)C[C@@]2(C)[C@H]1CC[C@]2(O)C(=O)CO (some centres not stated)	nt	i	i	nt	i
CN(C)c1ccc(N=c2sc3ccccc3n2C)cc1	i	i	2µM	i	i
SMILES	ALOX12 inhib	HPGD inh	ALDH1A1 block	PNC assembly inh	LMNA splice mod
Cc1csc(NC(=O)c2cccn2C)n1	i	?	i	i	i
COc1ccc(N2CCC(CNS(=O)(=O)c3cccc(C(F)(F)F)c3)C2)cc1 (configuration not stated)	i	i	8.9µM	i	i
Cc1cc(C(=O)N(C)C)sc1-c1ccccc1	i	6.3µM	i	i	i
Cc1cc2c(cc1S(=O)(=O)N(C)CC(=O)Nc1cccc(C#N)c1)OCC(=O)N2	nt	nt	nt	nt	i
O=[N+]([O-])c1ccc(C2Oc3ccccc3C3CC(c4ccccc4)=NN32)s1 (configuration not stated)	i	i	?	i	?
Cc1cccc(C(=O)NNC(=O)c2cccc(C)c2)c1	i	i	i	i	i
Cc1noc(C)c1C(=O)N1CCC2(CCN(Cc3ccccc3)CC2)CC1	i	i	i	nt	nt
Cc1cc(C)c(NC(=O)CN2C(=O)NC3(CCCCC3)C2=O)c(Cl)c1	i	i	i	i	i
COc1ccc(C2C(C(=O)Nc3ccccc3OC)=C(C)Nc3ncnn32)cc1 (configuration not stated)	i	i	14.1µM	i	i
CC(=O)Nc1nonc1-c1nnc(SCC(=O)Nc2cc(C)ccc2C)n1-c1ccccc1	nt	nt	nt	nt	i
COc1ccc(-c2cc(C(F)(F)F)n3nc(C(=O)NCc4ccco4)cc3n2)cc1	i	?	?	-114	i
Cc1cc(C)c(NC(=O)CN2C(=O)CCSc3ccc(S(=O)(=O)N4CCCC4)cc32)c(C)c1	nt	nt	nt	nt	i
CCCCCC(=O)NC(Cc1ccc(OC)c([N+](=O)[O-])c1)C(=O)O (configuration not stated)	nt	nt	12.6µM	nt	i
CCc1n[nH]c(=S)n1/N=C/c1c(C)nn(-c2ccccc2)c1Cl	nt	nt	i	nt	nt
CN(C(=O)CSc1nc2ccc(Br)cc2c(=O)n1Cc1ccco1)C1CCS(=O)(=O)C1 (configuration not stated)	nt	nt	12.6µM	nt	?
Cc1ccc(CNc2oc(C)nc2C#N)cc1	i	nt	i	-84.8	i
C[C@@]12CC[C@@H]3[C@H](CCC4=CC(=O)CC[C@]43C)[C@@H]1CC[C@@H]2C(=O)COS(=O)(=O)c1ccc(Br)cc1	i[11.4 µM]	i	3.55µM	nt	nt
O=C(O)CN1C(=O)O[C@@H](c2ccccc2)C1=O	i[11.4 µM]	i	i[13.5 µM]	nt	nt
CC(C)C1O/C(=N/C(=O)Nc2ccc(Cl)c(Cl)c2)NC1=O (configuration not stated)	i	20µM	?	i	?
COC(=O)c1c(NC(=O)CSc2nnnn2-c2ccccc2)sc2c1CCCC2	i	i	i	i	i
CC(=O)NC1Sc2ccccc2N=C1c1ccccc1 (configuration not stated)	i	?	25µM	i	i
Oc1ccc(-c2nc(-c3ccc(O)c(O)c3)cs2)cc1	5µM	?	11µM	-101	?
COc1cccc(OC)c1C(=O)N1CCN(S(=O)(=O)c2ccccc2)CC1	i	i	i	-99	i
Cc1ccc(C(=O)NC(=S)NCC2CCCO2)cc1[N+](=O)[O-] (configuration not stated)	nt	nt	14µM	nt	i
Cc1ccc(-n2c(O)c(/C=N/Nc3ccc(S(=O)(=O)N4CCOCC4)cc3[N+](=O)[O-])c3ccccc3c2=O)c(C)c1	i	i	i	i	?
SMILES	ALOX12 inhib	HPGD inh	ALDH1A1 block	PNC assembly inh	LMNA splice mod
COc1cccc(C2C(=O)N(C3CCCCC3)CC(=O)N2Cc2ccc(Cl)cc2)c1 (configuration not stated)	nt	nt	nt	nt	i
O=C(CSc1nccn1Cc1ccc(F)cc1)Nc1nc2ccccc2s1	nt	nt	nt	nt	i
Cc1ccc(C2CC2C(=O)NNC(=S)Nc2cccc(Cl)c2)cc1 (configuration not stated)	i	i	7.1µM	?	i
O=C(NC1CC1)C1CCN(c2ccc(S(=O)(=O)N3CCOCC3)cc2Cl)CC1	i	25.1µM	i	i	i
O=C1C=CC2=C3c4cc(O)c(O)cc4CC3(O)COC2=C1O (configuration not stated)	?	25µM	?	nt	i
NC(=S)N/N=C/c1ccccc1[N+](=O)[O-]	nt	nt	22.4µM	nt	nt
COCCCNc1nc(=S)[nH]c2cc(OC)c(OC)cc12	i	14µM	i	i	i

Screens as filed in PubChem BioAssay.
